The values below come from PubChem BioAssay (NCATS).

Results filed as inconclusive are left out. Calls of active or inactive are those of the source. Unless noted, the call rests on the fitted dose curve; in most records, active means well fitted curve in the direction sought with a large enough effect; inconclusive means small, poorly fitted or top-dose-only effect, or another doubt; inactive means no such curve, though single readings can be large; an effect the other way counts as inactive or inconclusive. A value given as a limit tells only on which side of the number the result lay.

Experiment [1] has as its target Catechol O-methyltransferase (Homo sapiens) (UniProt P21964). In words: Confirmatory Screen for Target Class Profiling of Small Molecule Inhibitors of Methyltransferases (AID 1745852; calls by dose curve; further: potency means the concentration at half of the fitted maximal effect; on activity change, negative = inhibition: on the % scale 0 is the no-effect control and ±100 the full control effect). The settings on record: MTase-Glo luminescence, SAH detection, recombinant enzyme; measured here: COMT max response; stronger effect = lower value.
The target in experiment [2] is Guanidinoacetate N-methyltransferase (Homo sapiens) (UniProt Q14353). The experiment is described as above. To be noted: MTase-Glo luminescence, SAH detection, recombinant enzyme; activity change, negative = inhibition: at 57.3 µM (top of the series) unless noted; series mostly up to 57.3 µM.
For experiment [3], the target named is Nicotinamide N-methyltransferase (Homo sapiens) (UniProt P40261). Described as above. The settings on record: MTase-Glo luminescence, SAH detection, recombinant enzyme; measured here: NNMT max response; stronger effect = lower value.
Nicotinamide N-methyltransferase (Homo sapiens), sequence (P40261 whole entry, looked up): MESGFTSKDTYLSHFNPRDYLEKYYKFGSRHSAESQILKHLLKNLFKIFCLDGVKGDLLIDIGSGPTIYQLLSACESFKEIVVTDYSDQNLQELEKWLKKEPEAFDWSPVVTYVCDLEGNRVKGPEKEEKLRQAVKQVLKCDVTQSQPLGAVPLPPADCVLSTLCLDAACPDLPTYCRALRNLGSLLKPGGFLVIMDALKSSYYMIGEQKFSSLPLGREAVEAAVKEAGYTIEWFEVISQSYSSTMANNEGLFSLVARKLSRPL
Experiment [4] has as its target Phenylethanolamine N-methyltransferase (Homo sapiens) (UniProt P11086). The description is as above. To be noted: MTase-Glo luminescence, SAH detection, recombinant enzyme; measured here: PNMT max response; stronger effect = lower value.
Experiment [5] is described as follows: AP1 Signaling Pathway (AID 357; active means well fitted curve in either direction with a large enough effect, not every such curve was filed as active;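 further: ME-180 reporter cells stimulated with EGF at its EC50 level; on the % scale 0 is the no-effect control and ±100 the full control effect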). The settings on record: ME-180 (cervical carcinoma) AP-1-bla reporter, EGF-induced, beta-lactamase ratio, 5 h; at 7.69 µM (top of the series) unless noted. The procedure, abridged:
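AP-1-bla ME-180 cells, Opti-MEM + 0.5% dialyzed FBS, plated overnight 37 °C. Cpd titration + EC50 EGF, 5 h 37 °C. CCF4 2.5 h RT; ex 405, em 460/530 ratio → %activity, AC50.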

Experiment [6] can be described thus: NFAT Signaling Pathway (AID 444; active means well fitted curve in either direction with a large enough effect, not every such curve was filed as active;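 further: carbachol stimulus at about its EC50 of 1 µM final; on the % scale 0 is the no-effect control and ±100 the full control effect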). To be noted: Jurkat NFAT-bla M1, carbachol, beta-lactamase ratio, 5 h; at 7.69 µM (top of the series) unless noted. The procedure, abridged:
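Read-out: CCF4 FRET ratio (460 nm/530 nm) after 1 h RT dye loading, used for %activity and AC50 from titration series. Cells: Jurkat NFAT-β-lactamase/M1 line, treated with compound plus 1 uM carbachol for 5 h, 37 °C.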

In experiment [7] the target is Glucocorticoid receptor (Homo sapiens) (UniProt P04150). In words: GR-GFP Redistribution (AID 450;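 active means compounds whose dose series gives a full or clear partial fitted curve of increased nuclear translocation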; further: potency means the concentration at half of the fitted maximal effect). The settings on record: U2OS GR-GFP nuclear translocation, laser cytometry, 2 h.
Glucocorticoid receptor (Homo sapiens), sequence (P04150 whole entry, looked up): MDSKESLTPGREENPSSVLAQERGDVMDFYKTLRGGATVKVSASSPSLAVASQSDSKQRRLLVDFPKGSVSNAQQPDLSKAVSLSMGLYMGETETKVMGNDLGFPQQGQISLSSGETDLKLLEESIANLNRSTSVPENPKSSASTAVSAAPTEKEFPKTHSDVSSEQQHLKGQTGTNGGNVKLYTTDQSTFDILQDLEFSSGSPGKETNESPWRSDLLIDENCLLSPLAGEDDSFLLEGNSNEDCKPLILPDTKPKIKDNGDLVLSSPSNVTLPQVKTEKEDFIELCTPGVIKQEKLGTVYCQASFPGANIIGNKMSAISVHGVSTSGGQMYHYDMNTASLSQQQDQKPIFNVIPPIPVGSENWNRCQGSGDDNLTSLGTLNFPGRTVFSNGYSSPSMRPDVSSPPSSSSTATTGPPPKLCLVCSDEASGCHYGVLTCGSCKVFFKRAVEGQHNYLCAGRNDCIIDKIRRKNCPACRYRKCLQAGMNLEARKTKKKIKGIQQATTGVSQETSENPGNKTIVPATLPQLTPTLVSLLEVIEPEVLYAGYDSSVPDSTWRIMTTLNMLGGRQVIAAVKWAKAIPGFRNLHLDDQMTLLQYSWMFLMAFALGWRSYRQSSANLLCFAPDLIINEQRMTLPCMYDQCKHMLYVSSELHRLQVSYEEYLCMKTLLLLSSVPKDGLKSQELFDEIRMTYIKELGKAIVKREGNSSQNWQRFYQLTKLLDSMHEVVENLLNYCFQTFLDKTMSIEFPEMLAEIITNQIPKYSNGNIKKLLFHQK
Experiment [8] has the same target. In words: GR-EFC Redistribution (AID 451; calls by dose curve; further: potency means the concentration at half of the fitted maximal effect). The settings on record: CHO-K1 GR-EFC translocation, beta-gal luminescence, 2 h. The procedure, abridged:
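Translocation of GR-ED fusion to nuclear EA restores b-gal, read by luminescence after 1 h room-temperature detection. Engineered CHO-K1 biosensor cells, 1,000/well, exposed 2 h at 37 C to titrations up to 46 uM final.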

For experiment [9], the target named is 3',5'-cyclic-AMP phosphodiesterase 4B (Homo sapiens) (UniProt Q07343). The experiment is described as follows: qHTS Assay for Inhibitors of PDE-IV (AID 607; active means well fitted activation curve with a large enough effect in the main read-out, with a control signal flat, not every such curve was filed as active; further: % of control where 0% means no effect). The settings on record: HEK293 ACTOne CNG channel cells, membrane potential fluorescence; series mostly up to 22.9 µM. The procedure, abridged:
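The readout is membrane depolarisation from a cAMP-sensing CNG channel, detected with a potential dye at ex 535/em 590. Cells were HEK293-derived (endogenous PDE-IV) at 1000 cells/well, titrated up to 22.9 uM final.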
On the technique in general: qHTS replaces the single test concentration by a dilution series.

The target in experiment [10] is Guanine nucleotide-binding protein G(i) subunit alpha-1 (Homo sapiens) (UniProt P63096). In words: qHTS Assay for Inhibitors of RGS12 GoLoco Motif Activity (Green Fluorophore) (AID 879).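 Further: 0% = labeled peptide with Gαi1 and full inhibition = labeled peptide alone without protein; negative values mean loss of peptide binding seen as reduced polarization.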 To be noted: Galphai1/FITC-RGS12 GoLoco peptide, fluorescence polarization; series mostly up to 57.1 µM. The procedure, abridged: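 Fluorescence polarization assay: 50 nM Gαi1 with 10 nM FITC-labeled RGS12 GoLoco peptide in 10 mM Tris pH 7.5, 150 mM NaCl, 0.1 mM GDP, 0.05% NP40, 10 min at room temperature with compound.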
Guanine nucleotide-binding protein G(i) subunit alpha-1 (Homo sapiens), sequence (P63096 whole entry, looked up): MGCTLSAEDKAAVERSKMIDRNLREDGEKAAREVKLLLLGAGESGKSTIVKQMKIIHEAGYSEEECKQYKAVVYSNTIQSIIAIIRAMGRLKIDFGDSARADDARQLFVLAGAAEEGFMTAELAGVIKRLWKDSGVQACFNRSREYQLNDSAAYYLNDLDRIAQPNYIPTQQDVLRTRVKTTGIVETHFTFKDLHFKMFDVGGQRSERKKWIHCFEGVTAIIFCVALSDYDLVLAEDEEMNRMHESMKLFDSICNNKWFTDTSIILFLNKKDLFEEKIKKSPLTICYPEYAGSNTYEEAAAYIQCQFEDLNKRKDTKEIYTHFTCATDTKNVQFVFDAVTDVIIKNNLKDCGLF

The target of experiment [11] is Cytochrome P450 3A4 (Homo sapiens) (UniProt P08684). The experiment is described as follows: qHTS Assay for Activators of Cytochrome P450 3A4 (AID 885). Further: nearly all actives have a fitted effect of over 65% in size. The settings on record: recombinant CYP3A4, Luciferin-PPXE luminescence, 60 min; series mostly up to 57.1 µM. Put shortly: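 Steps: enzyme/substrate mix dispensed; compound added, 10 min RT; NADPH regeneration solution added, 60 min RT; luciferin detection buffer stops reaction; 20 min later luminescence measured.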
Cytochrome P450 3A4 (Homo sapiens), sequence (P08684 whole entry, looked up): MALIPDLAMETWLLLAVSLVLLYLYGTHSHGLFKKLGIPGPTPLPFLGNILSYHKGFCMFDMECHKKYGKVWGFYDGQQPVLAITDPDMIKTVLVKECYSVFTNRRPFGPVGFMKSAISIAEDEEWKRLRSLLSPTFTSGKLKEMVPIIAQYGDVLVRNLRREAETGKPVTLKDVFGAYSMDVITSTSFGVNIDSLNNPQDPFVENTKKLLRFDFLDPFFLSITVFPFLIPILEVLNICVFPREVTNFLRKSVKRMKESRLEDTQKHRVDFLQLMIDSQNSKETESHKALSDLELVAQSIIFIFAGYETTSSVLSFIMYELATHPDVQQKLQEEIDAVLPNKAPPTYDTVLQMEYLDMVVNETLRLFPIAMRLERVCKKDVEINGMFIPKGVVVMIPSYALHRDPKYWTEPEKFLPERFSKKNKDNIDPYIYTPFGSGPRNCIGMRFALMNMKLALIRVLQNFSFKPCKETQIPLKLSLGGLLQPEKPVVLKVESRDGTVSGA

Experiment [12] is described as follows: qHTS Assay for Identification of Small Molecule Antagonists for NFkB Signaling Pathway (AID 895; active means well fitted inhibition curve with a large enough effect in the signal ratio, with a control signal flat, not every such curve was filed as active; the % refers to the signal ratio; further: potency means the concentration at half of the fitted maximal effect). To be noted: NFkB beta-lactamase reporter cells, FRET ratio 460/530; stimulated with 10 pM TNF alpha. Put shortly:
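Beta-lactamase reporter read-out (460 and 530 nm emission ratio, 405 nm excitation, 2 hrs substrate loading RT) after 5 hr stimulation with 10 pM TNF alpha in compound-treated NFkB-bla ME-180 cells in low-serum medium.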

Experiment [13] concerns the target Muscarinic acetylcholine receptor M1 (Rattus norvegicus) (UniProt P08482). The experiment is described as follows: qHTS Assay for Antagonists of Acetylcholine Muscarinic M1 Receptor: Kinetic Measurement of Intracellular Calcium Response (AID 943).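 Further: Fluo-4 calcium signal as peak divided by basal fluorescence over 4 min; nearly all actives have a fitted effect of over 75% in size.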 To be noted: M1-expressing cells, kinetic intracellular calcium fluorescence; series mostly up to 35.3 µM. Put shortly:
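Rat M1-CHO cells, 2000/well, overnight → Fluo-4 no-wash dye with probenecid, 1 h 37C → compound 10 min, room temp → basal read 6 s → carbachol EC80 (100 nM) → 4 min kinetic read; peak/basal.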

Experiment [14] concerns the target Pyruvate kinase (Leishmania mexicana) (UniProt Q27686). The experiment is described as follows: qHTS Validation Assay for Inhibitors of Leishmania Mexicana Pyruvate Kinase (AID 945).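 Further: 0% = DMSO only neutral control wells.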 To be noted: purified L. mexicana pyruvate kinase, enzyme activity, E451W mutant enzyme; series mostly up to 57.5 µM. Put shortly:
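Read-out: luminescence from PKLight stop/detection reagent, data normalized to DMSO. Reaction: 0.2 nM E451W LmPYK, 0.5 mM PEP, 0.1 mM ADP, pH 7.2, 1 h room temperature.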

Experiment [15] addresses Pyruvate kinase PKM (Homo sapiens) (UniProt P14618). In words: qHTS Assay for Activators of Human Muscle Pyruvate Kinase (AID 954; active means well fitted curve in the direction sought with a large enough effect, not every such curve was filed as active;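 further: 0% = uninhibited enzyme and -100% = no enzyme or full thiadiazolimine inhibition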). The settings on record: purified human muscle pyruvate kinase, luciferase-coupled luminescence, 1 h; series mostly up to 57.5 µM. The procedure, abridged:
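Reaction: 0.1 nM purified PKM2 with 0.5 mM phosphoenolpyruvate and 0.1 mM ADP, room temperature, 1 h. Readout: luciferase-based ATP luminescence after stop reagent. Activators judged against a 0.3 nM enzyme column.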

Experiment [16] addresses Alpha-galactosidase A (Homo sapiens) (UniProt P06280). In words: Counterscreen for Glucocerebrosidase Inhibitors: qHTS Assay for Human alpha-Galactosidase at pH 4.5 (AID 992). Further: 0% is about no effect. The settings on record: purified enzyme, fluorogenic substrate; series mostly up to 76.9 µM. Put shortly:
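Concentration-response curves (0.7 nM to 77 uM final) were modeled with the Hill equation to give AC50. Reactions: 2 nM enzyme, 80 uM fluorogenic alpha-galactoside, pH 4.5 citric acid buffer, 20 min, room temperature.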
(In general: A counterscreen serves to expose hits that act by an unwanted route or on another target.)

For experiment [17], the target named is alpha-glucosidase (Oryza sativa, rice) (UniProt Q653V4). In words: Counterscreen for Glucocerebrosidase Inhibitors: qHTS Assay for Rice alpha-Glucosidase at pH 5.0 (AID 997).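 Further: 0% = full activity with enzyme and -100% = basal without enzyme.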 The settings on record: rice alpha-glucosidase enzyme activity; series mostly up to 76.9 µM. Put shortly: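 Rice alpha-glucosidase (4 nM final) with 400 uM 4-methylumbelliferyl-alpha-D-glucopyranoside in citrate buffer pH 5.0, 20 min at room temperature, stopped at pH 10; fluorescence 365/440 nm, compounds 0.7 nM–77 uM, AC50 from Hill fits.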

A short description of experiment [18]: NCATS anti-infectives library activity on HEK293 viability as a counter-qHTS vs the C. elegans viability qHTS (AID 1745854).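 Further: HEK293 cells exposed to compounds for 24 hr before the viability read; on the % scale 0 is the no-effect control and ±100 the full control effect.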 The settings on record: HEK293 viability counter-screen; series mostly up to 41.8 µM. Put shortly:
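Compounds were acoustically plated (several concentrations, 1:5, final up to 41.7 uM), then 1500 HEK293 cells added per well and incubated 24 hr at 37C, 5% CO2. CellTiter-Glo was added and luminescence read after 10 min.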

Catechol O-methyltransferase (Homo sapiens), sequence (P21964 whole entry, looked up): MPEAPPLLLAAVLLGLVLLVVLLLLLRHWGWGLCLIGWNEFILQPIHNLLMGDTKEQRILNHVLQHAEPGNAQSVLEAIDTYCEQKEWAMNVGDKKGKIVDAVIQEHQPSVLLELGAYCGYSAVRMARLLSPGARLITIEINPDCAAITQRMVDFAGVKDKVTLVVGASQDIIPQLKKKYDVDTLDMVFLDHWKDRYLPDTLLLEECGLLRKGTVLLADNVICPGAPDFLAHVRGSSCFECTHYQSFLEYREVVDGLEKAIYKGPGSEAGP
Phenylethanolamine N-methyltransferase (Homo sapiens), sequence (P11086 whole entry, looked up): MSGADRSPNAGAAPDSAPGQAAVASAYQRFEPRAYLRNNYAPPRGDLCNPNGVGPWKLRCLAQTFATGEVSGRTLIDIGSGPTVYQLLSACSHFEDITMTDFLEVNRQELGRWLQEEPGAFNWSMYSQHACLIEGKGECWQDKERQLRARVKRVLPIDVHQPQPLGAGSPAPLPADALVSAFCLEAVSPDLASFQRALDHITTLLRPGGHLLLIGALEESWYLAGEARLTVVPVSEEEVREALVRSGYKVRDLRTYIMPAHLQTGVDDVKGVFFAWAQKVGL
Pyruvate kinase PKM (Homo sapiens), sequence (P14618 whole entry, looked up): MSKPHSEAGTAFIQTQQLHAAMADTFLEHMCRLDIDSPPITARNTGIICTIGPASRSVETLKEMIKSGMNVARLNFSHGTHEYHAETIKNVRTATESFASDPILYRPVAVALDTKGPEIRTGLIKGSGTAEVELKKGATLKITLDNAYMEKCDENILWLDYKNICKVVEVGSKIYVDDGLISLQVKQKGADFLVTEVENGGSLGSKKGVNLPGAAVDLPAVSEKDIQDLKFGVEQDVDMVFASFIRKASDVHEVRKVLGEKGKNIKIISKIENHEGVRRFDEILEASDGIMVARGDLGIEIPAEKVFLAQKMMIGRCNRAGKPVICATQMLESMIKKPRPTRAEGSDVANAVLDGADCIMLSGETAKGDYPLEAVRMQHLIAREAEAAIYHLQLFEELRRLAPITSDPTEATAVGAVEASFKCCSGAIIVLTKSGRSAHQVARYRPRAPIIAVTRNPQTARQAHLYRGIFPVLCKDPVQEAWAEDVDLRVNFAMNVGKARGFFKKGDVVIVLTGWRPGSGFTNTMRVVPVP
3',5'-cyclic-AMP phosphodiesterase 4B (Homo sapiens), sequence (Q07343 whole entry, looked up): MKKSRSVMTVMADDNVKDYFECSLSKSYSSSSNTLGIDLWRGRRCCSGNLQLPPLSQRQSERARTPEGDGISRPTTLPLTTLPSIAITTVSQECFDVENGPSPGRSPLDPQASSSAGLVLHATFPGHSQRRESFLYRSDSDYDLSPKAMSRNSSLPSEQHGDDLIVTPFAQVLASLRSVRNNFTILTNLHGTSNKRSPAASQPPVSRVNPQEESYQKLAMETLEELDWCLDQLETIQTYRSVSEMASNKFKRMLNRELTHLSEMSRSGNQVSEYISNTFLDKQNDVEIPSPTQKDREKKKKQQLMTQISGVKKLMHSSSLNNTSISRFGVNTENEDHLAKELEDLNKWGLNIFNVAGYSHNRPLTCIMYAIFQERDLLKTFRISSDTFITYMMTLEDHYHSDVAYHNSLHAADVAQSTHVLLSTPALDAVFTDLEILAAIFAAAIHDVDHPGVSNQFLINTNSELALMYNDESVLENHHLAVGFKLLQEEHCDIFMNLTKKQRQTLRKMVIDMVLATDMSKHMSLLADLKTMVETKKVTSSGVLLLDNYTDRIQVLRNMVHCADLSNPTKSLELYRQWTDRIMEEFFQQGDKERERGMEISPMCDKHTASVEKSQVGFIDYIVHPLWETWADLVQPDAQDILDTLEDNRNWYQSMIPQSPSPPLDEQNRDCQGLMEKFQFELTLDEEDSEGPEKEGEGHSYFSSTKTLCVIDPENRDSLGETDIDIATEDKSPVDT
Alpha-galactosidase A (Homo sapiens), sequence (P06280 whole entry, looked up): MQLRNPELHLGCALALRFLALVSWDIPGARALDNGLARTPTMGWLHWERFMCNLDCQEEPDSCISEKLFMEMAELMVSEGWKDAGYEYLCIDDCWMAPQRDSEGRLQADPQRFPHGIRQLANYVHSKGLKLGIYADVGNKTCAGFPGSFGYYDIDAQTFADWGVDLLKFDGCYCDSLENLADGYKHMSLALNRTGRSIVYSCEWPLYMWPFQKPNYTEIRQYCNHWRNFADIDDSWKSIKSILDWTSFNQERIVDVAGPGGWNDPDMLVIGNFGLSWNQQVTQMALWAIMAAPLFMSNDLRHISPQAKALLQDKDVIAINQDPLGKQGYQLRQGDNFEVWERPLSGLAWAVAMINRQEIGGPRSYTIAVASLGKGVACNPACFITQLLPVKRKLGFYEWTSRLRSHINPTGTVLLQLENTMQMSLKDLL
Pyruvate kinase (Leishmania mexicana), sequence (Q27686 2-499 E452W): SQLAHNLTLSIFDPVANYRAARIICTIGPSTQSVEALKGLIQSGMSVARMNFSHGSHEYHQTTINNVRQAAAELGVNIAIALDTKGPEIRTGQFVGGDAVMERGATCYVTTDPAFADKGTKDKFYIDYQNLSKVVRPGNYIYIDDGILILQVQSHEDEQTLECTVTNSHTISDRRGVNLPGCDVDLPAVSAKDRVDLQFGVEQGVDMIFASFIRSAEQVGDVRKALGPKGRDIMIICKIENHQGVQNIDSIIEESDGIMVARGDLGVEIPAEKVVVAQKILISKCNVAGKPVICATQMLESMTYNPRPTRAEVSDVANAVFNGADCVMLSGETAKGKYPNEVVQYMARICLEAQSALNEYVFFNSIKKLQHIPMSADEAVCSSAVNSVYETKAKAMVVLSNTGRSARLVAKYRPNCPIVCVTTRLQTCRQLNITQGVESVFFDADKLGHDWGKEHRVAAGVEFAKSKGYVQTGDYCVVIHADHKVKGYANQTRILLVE

As to `CC[C@H](C)NC(=O)c1sc(=S)n2c1[nH]c(=O)c1cc(Cl)ccc12`, the activity is -75.3% in experiment [1], -78.5% in experiment [3] and -77% in experiment [4]. For the same molecule, the Potency in experiment [2] was 24.1 µM (active).

For the molecule `Cc1cnccc1NCCn1ccnc1-c1cc2n(n1)CCCNC2`, the values for the activity in experiment [1], in [3] and in [4] were -0.636%, 0.35% and 0.494%, respectively. Moreover, in [2], the activity change, negative = inhibition was found to be 2.5%.

For `Cn1nccc1-c1cc2c(cn1)CN(Cc1ccncc1)CCN2`, the values for the activity in experiment [1], in experiment [3] and in experiment [4] were 1.75%, -4.82% and 0.453%, respectively. Moreover, in [2], the activity change, negative = inhibition is 1.99% [at 85.7 µM].

As for `O=C(CCn1c(=O)[nH]c2cc(S(=O)(=O)N3CCCCC3)ccc21)Nc1ccc(Cl)cc1`, the activity in experiment [1] was -1.03%; in experiment [3], -18.8%; in experiment [4], -3.3%. Further, the activity change, negative = inhibition in experiment [2] is 0%.

Regarding `O=C(NCCc1ccc(Cl)cc1)c1ccc2c(=O)[nH]c3c(C(=O)NCC4CCCO4)sc(=S)n3c2c1` (stereo not given), the activity in experiment [1] is -36.2%; in experiment [3], -49.4%; in experiment [4], -36.4%. Also, the Potency in [2] was 27.1 µM (active).

As for `CN1C(=O)C(c2ccccc2)CC12CCN(c1ccnc(N)n1)CC2` (stereo not given), the activity in experiment [1] worked out at 6.59%; in experiment [3] it was 7.63%; in [4], 10.4%. In experiment [2], the activity change, negative = inhibition amounted to 9.95%.

For the molecule `C[C@H]1CN(C(=O)c2nn(C)c3ccccc23)C[C@@H]1c1nc(-c2cccnc2)no1`, the activity is 15.6% in experiment [1], -94% in experiment [3] and 7.38% in experiment [4]. Also, the activity change, negative = inhibition in experiment [2] was found to be 7.54%.

In the case of `O=c1cc(O)cc(/C=C\c2ccc(O)c(O)c2)o1`, the figures for the activity change, negative = inhibition in [5] and in [6] were -18.8% [at 38 µM] (inactive) and -13.6% [at 38 µM] (inactive), respectively. Further, the Potency was > 46 µM (inactive) in [7], > 46 µM (inactive) in experiment [8], 1.26 µM (active) in experiment [12] and 24.3 µM (active) in experiment [2]. The Potency entry in experiment [9], in experiment [10] and in [13] was “inactive” throughout. In addition, the outcome in [11], in experiment [14], in [15], in experiment [16] and in [17] was “inactive” in each case. In addition, the activity in [1] was 135%; in experiment [3], -15.8%; in experiment [4], -1.5%.

Regarding `O=C(CCc1nnc2n(CCc3ccccc3)c(=O)c3ccccc3n12)N1CCN(c2ccccc2)CC1`, the activity in experiment [1] was 0%; in [3], -41%; in experiment [4], 0.144%. Also, in experiment [2], the activity change, negative = inhibition was 0%.

On to `CC(C)Nc1nc2cc(Cl)c(Cl)cc2n1[C@H]1O[C@@H](CO)[C@H](O)[C@@H]1O`, for which, in [18], the Potency entry is “inactive”.

In the case of `CCOC(=O)c1c(C)sc(-c2c(-c3ccc(OC)c(F)c3)[nH]c3c2c(=O)[nH]c(=O)n3C)c1O`, in experiment [18], the Potency result was “inactive”.

With `CC(C)CCn1c(=O)c2ccccc2n2c(CCC(=O)N3CCN(c4cccc(Cl)c4)CC3)nnc12`, the activity in experiment [1] was 1.55%; in experiment [3], -55.2%; in experiment [4] it was -8.01%. The activity change, negative = inhibition in [2] turned out to be 1.8%.

For `Cc1nc2ccccc2c(-c2ccc3c(c2)CCCO3)c1C(OC(C)(C)C)C(=O)O` (stereo not given), in [18], the Potency entry was “inactive”.

Take `CCNc1nccc(N2CCC(CC(=O)NCC(C)C)CC2)n1`: the activity is -2.4% in experiment [1], -6.4% in [3] and -1.27% in [4]. For the same molecule, the activity change, negative = inhibition in experiment [2] is -5.08%.
